Laboratory results reported in the supplement of paper PMC8728848.
This excerpt belongs to a sample that is enriched for the strongest signals.

Experiments:
Experiment in all cases: glycan array binding signal (z-score within array); higher = stronger binding
Settings in all cases: glycan notation: IUPAC condensed, linker removed
[1] = biological target: Fuc(a1-2)Gal(b1-3)GalNAc(a1-3)[Fuc(a1-2)]Gal(b1-4)GlcNAc
Outline: (§1)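 Columns mapping to the same glycan were averaged after glycan names were converted to IUPAC-condensed notation. The data come from 3228 arrays in the Consortium for Functional Glycomics database, limited to those with an available protein sequence. Binding is reported as a within-array Z-score averaged across arrays of one protein sequence and across linkers.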

[2] = biological target: Fuc(a1-2)Gal(b1-3)GalNAc(b1-3)Gal(a1-4)Gal(b1-4)Glc
Outline: as §1

[3] = biological target: Fuc(a1-2)Gal(b1-3)GlcNAc(b1-2)Man(a1-3)[Fuc(a1-2)Gal(b1-3)GlcNAc(b1-2)Man(a1-6)]Man(b1-4)GlcNAc(b1-4)[Fuc(a1-6)]GlcNAc
Outline: as §1

[4] = biological target: Fuc(a1-2)Gal(b1-4)GlcNAc(b1-6)GalNAc
Outline: as §1

[5] = biological target: Fuc(a1-2)Gal6S(b1-4)Glc
Outline: as §1

[6] = biological target: Fuc(a1-2)[Gal(a1-3)]Gal(b1-4)GlcNAc(b1-3)GalNAc
Outline: as §1

[7] = biological target: Fuc(a1-3)[Gal(b1-4)]GlcNAc6S
Outline: as §1

[8] = biological target: Fuc(a1-4)GlcNAc
Outline: as §1

[9] = biological target: Gal(a1-3)Gal(b1-3)GlcNAc
Outline: as §1

[10] = biological target: Gal(a1-3)Gal(b1-4)[Fuc(a1-3)]GlcNAc
Outline: as §1

[11] = biological target: Gal(a1-3)Gal(b1-4)[Fuc(a1-3)]GlcNAc(b1-2)Man(a1-3)[Gal(a1-3)Gal(b1-4)[Fuc(a1-3)]GlcNAc(b1-2)Man(a1-6)]Man(b1-4)GlcNAc(b1-4)GlcNAc
Outline: as §1

[12] = biological target: Gal(a1-3)[Gal(a1-4)]Gal(b1-4)GlcNAc
Outline: as §1

[13] = biological target: Gal(a1-4)Gal(b1-4)Glc
Outline: as §1

[14] = biological target: Gal(b1-3)Gal
Outline: as §1

[15] = biological target: Gal(b1-3)GalNAc(b1-3)Gal(a1-4)Gal(b1-4)Glc
Outline: as §1

[16] = biological target: Gal(b1-3)GalNAc(b1-4)[Neu5Ac(a2-3)]Gal(b1-4)Glc
Outline: as §1

[17] = biological target: Gal(b1-3)GlcNAc(b1-3)GalNAc
Outline: as §1

[18] = biological target: Gal(b1-3)[Neu5Ac(a2-6)]GalNAc
Outline: as §1

[19] = biological target: Gal(b1-3)[Neu5Ac(a2-6)]GlcNAc(b1-4)Gal(b1-4)Glc
Outline: as §1

[20] = biological target: Gal(b1-3)[Neu5Ac(b2-6)]GalNAc
Outline: as §1

[21] = biological target: Gal(b1-4)GlcNAc(b1-2)Man(a1-3)[Gal(b1-4)GlcNAc(b1-2)Man(a1-6)]Man(b1-4)GlcNAc(b1-4)GlcNAc
Outline: as §1

[22] = biological target: Gal(b1-4)GlcNAc(b1-2)Man(a1-6)[GlcNAc(b1-2)Man(a1-3)]Man(b1-4)GlcNAc(b1-4)GlcNAc
Outline: as §1

[23] = biological target: Gal(b1-4)GlcNAc(b1-3)Gal(b1-4)GlcNAc(b1-3)Gal(b1-4)GlcNAc(b1-3)Gal(b1-4)GlcNAc(b1-3)Gal(b1-4)GlcNAc(b1-3)Gal(b1-4)GlcNAc(b1-2)Man(a1-3)[Gal(b1-4)GlcNAc(b1-3)Gal(b1-4)GlcNAc(b1-3)Gal(b1-4)GlcNAc(b1-3)Gal(b1-4)GlcNAc(b1-3)Gal(b1-4)GlcNAc(b1-3)Gal(b1-4)GlcNAc(b1-2)Man(a1-6)]Man(b1-4)GlcNAc(b1-4)GlcNAc
Outline: as §1

[24] = biological target: Gal(b1-4)GlcNAc(b1-3)[Gal(b1-4)GlcNAc(b1-6)]Gal(b1-4)GlcNAc
Outline: as §1

[25] = biological target: Gal(b1-4)GlcNAc(b1-6)GalNAc
Outline: as §1

[26] = biological target: Gal(b1-6)Gal
Outline: as §1

[27] = biological target: Gal3S(b1-3)[Fuc(a1-4)]GlcNAc
Outline: as §1

[28] = biological target: Gal3S4S(b1-4)GlcNAc
Outline: as §1

[29] = biological target: Gal3S6S(b1-4)GlcNAc
Outline: as §1

[30] = biological target: Gal6P(b1-4)GlcNAc
Outline: as §1

[31] = biological target: GalNAc(a1-3)GalNAc
Outline: as §1

[32] = biological target: GalNAc(a1-3)GalNAc(b1-3)Gal(a1-4)Gal(b1-4)GlcNAc
Outline: as §1

[33] = biological target: GlcNAc(b1-2)[GlcNAc(b1-4)]Man(a1-3)[GlcNAc(b1-4)][GlcNAc(b1-2)Man(a1-6)]Man(b1-4)GlcNAc(b1-4)GlcNAc
Outline: as §1

[34] = biological target: GlcNAc(b1-3)Gal(b1-4)GlcNAc(b1-6)[GlcNAc(b1-3)Gal(b1-3)]GalNAc
Outline: as §1

[35] = biological target: Kdn(a2-3)Gal(b1-4)[Fuc(a1-3)]GlcNAc
Outline: as §1

[36] = biological target: Man(a1-2)Man(a1-2)Man(a1-3)Man
Outline: as §1

[37] = biological target: Man(a1-2)Man(a1-2)Man(a1-6)[Man(a1-3)]Man
Outline: as §1

[38] = biological target: Man(a1-3)[Man(a1-6)]Man(a1-6)[Man(a1-3)]Man
Outline: as §1

[39] = biological target: Neu5Ac(a2-3)Gal(b1-3)GlcNAc(b1-6)GalNAc
Outline: as §1

[40] = biological target: Neu5Ac(a2-3)Gal(b1-4)GlcNAc(b1-2)[Neu5Ac(a2-3)Gal(b1-4)GlcNAc(b1-4)]Man(a1-3)[GlcNAc(b1-4)][Neu5Ac(a2-3)Gal(b1-4)GlcNAc(b1-2)[Neu5Ac(a2-3)Gal(b1-4)GlcNAc(b1-6)]Man(a1-6)]Man(b1-4)GlcNAc(b1-4)GlcNAc
Outline: as §1

[41] = biological target: Neu5Ac(a2-3)Gal(b1-4)GlcNAc(b1-2)[Neu5Ac(a2-3)Gal(b1-4)GlcNAc(b1-6)]Man(a1-6)[Neu5Ac(a2-3)Gal(b1-4)GlcNAc(b1-2)Man(a1-3)]Man(b1-4)GlcNAc(b1-4)GlcNAc
Outline: as §1

[42] = biological target: Neu5Ac(a2-3)Gal(b1-4)GlcNAc(b1-3)Gal(b1-4)GlcNAc(b1-3)Gal(b1-4)GlcNAc
Outline: as §1

[43] = biological target: Neu5Ac(a2-3)Gal(b1-4)GlcNAc(b1-3)Gal(b1-4)GlcNAc(b1-3)[Neu5Ac(a2-3)Gal(b1-4)GlcNAc(b1-3)Gal(b1-4)GlcNAc(b1-6)]GalNAc
Outline: as §1

[44] = biological target: Neu5Ac(a2-3)Gal(b1-4)GlcNAc6S
Outline: as §1

[45] = biological target: Neu5Ac(a2-3)Gal(b1-4)[Fuc(a1-3)]GlcNAc6S
Outline: as §1

[46] = biological target: Neu5Ac(a2-6)Gal(b1-4)GlcNAc(b1-2)Man(a1-3)[Neu5Ac(a2-6)Gal(b1-4)GlcNAc(b1-2)Man(a1-6)]Man(b1-4)GlcNAc(b1-4)GlcNAc
Outline: as §1

[47] = biological target: Neu5Ac(a2-6)Gal(b1-4)GlcNAc(b1-2)Man(a1-6)[Gal(b1-4)GlcNAc(b1-2)Man(a1-3)]Man(b1-4)GlcNAc(b1-4)GlcNAc
Outline: as §1

[48] = biological target: Neu5Ac(a2-6)Gal(b1-4)GlcNAc(b1-2)Man(a1-6)[GlcNAc(b1-2)Man(a1-3)]Man(b1-4)GlcNAc(b1-4)GlcNAc
Outline: as §1

[49] = biological target: Neu5Ac(a2-6)Gal(b1-4)GlcNAc(b1-2)[Neu5Ac(a2-6)Gal(b1-4)GlcNAc(b1-4)]Man(a1-3)[GlcNAc(b1-4)][Neu5Ac(a2-6)Gal(b1-4)GlcNAc(b1-2)[Neu5Ac(a2-6)Gal(b1-4)GlcNAc(b1-6)]Man(a1-6)]Man(b1-4)GlcNAc(b1-4)GlcNAc
Outline: as §1

[50] = biological target: Neu5Ac(a2-6)GalNAc
Outline: as §1

[51] = biological target: Neu5Ac(a2-6)GalNAc(b1-4)GlcNAc
Outline: as §1

[52] = biological target: Neu5Ac(a2-6)GalNAc(b1-4)GlcNAc6S
Outline: as §1

[53] = biological target: Neu5Ac(a2-8)Neu5Ac(a2-3)Gal(b1-4)GlcNAc
Outline: as §1

[54] = biological target: Neu5Ac(a2-8)Neu5Ac(a2-8)Neu5Ac(a2-3)[Gal(b1-3)GalNAc(b1-4)]Gal(b1-4)Glc
Outline: as §1

[55] = biological target: Neu5Gc(a2-3)Gal(b1-4)GlcNAc
Outline: as §1

[56] = biological target: Neu5Gc(a2-8)Neu5Ac(a2-3)Gal(b1-4)GlcNAc
Outline: as §1

[57] = biological target: Neu5Gc(a2-8)Neu5Gc(a2-6)Gal(b1-4)GlcNAc
Outline: as §1

B1: DCIR1 (Mus musculus), Q9QZ15 (protein)
chain: MASEITYAEVKFKNESNSLHTYSESPAAPREKPIRDLRKPGSPSLLLTSLMLLLLLLAITFLVAFIIYFQKYSQLLEEKKAAKNIMHNELNCTKSVSPMEDKVWSCCPKDWRLFGSHCYLVPTVSSSASWNKSEENCSRMGAHLVVIQSQEEQDFITGILDTHAAYFIGLWDTGHRQWQWVDQTPYEESITFWHNGEPSSGNEKCATIIYRWKTGWGWNDISCSLKQKSVCQMKKINL
With B1 the “glycan array binding signal (z-score)” value [1] was 0.031, the “glycan array binding signal (z-score)” value [2] was 3.31 and the “glycan array binding signal (z-score)” value [3] was 3.05. The “glycan array binding signal (z-score)” value [4] was 3.97, the “glycan array binding signal (z-score)” value [5] was 1.87 and the “glycan array binding signal (z-score)” value [6] was -0.604. For the same binder, the “glycan array binding signal (z-score)” value [7] was 1.43, the “glycan array binding signal (z-score)” value [8] was -0.807 and the “glycan array binding signal (z-score)” value [9] was 7.14. The “glycan array binding signal (z-score)” value [10] was -0.171, the “glycan array binding signal (z-score)” value [11] was 2.31 and the “glycan array binding signal (z-score)” value [12] was 3.21. For the same binder, the “glycan array binding signal (z-score)” value [13] was 0.74, the “glycan array binding signal (z-score)” value [14] was -0.894 and the “glycan array binding signal (z-score)” value [15] was 0.592. For the same binder, the “glycan array binding signal (z-score)” value [16] was 2.65, the “glycan array binding signal (z-score)” value [17] was -0.841 and the “glycan array binding signal (z-score)” value [18] was -0.767. For the same binder, the “glycan array binding signal (z-score)” value [19] was 3.38, the “glycan array binding signal (z-score)” value [20] was -0.696 and the “glycan array binding signal (z-score)” value [21] was -0.217. For the same binder, the “glycan array binding signal (z-score)” value [22] was 0.904, the “glycan array binding signal (z-score)” value [23] was -0.907 and the “glycan array binding signal (z-score)” value [24] was -0.693. For the same binder, the “glycan array binding signal (z-score)” value [25] was 1.01, the “glycan array binding signal (z-score)” value [26] was -0.786 and the “glycan array binding signal (z-score)” value [27] was -0.369. The “glycan array binding signal (z-score)” value [28] was -0.376, the “glycan array binding signal (z-score)” value [29] was 0.218 and the “glycan array binding signal (z-score)” value [30] was -0.489. The “glycan array binding signal (z-score)” value [31] was -0.78, the “glycan array binding signal (z-score)” value [32] was 2.31 and the “glycan array binding signal (z-score)” value [33] was -0.101. The “glycan array binding signal (z-score)” value [34] was -0.947, the “glycan array binding signal (z-score)” value [35] was 2.92 and the “glycan array binding signal (z-score)” value [36] was -0.962. The “glycan array binding signal (z-score)” value [37] was 4.44, the “glycan array binding signal (z-score)” value [38] was 0.267 and the “glycan array binding signal (z-score)” value [39] was 0.265. The “glycan array binding signal (z-score)” value [40] was -0.887, the “glycan array binding signal (z-score)” value [41] was 0.375 and the “glycan array binding signal (z-score)” value [42] was -0.844. For the same binder, the “glycan array binding signal (z-score)” value [43] was 1.36, the “glycan array binding signal (z-score)” value [44] was 0.145 and the “glycan array binding signal (z-score)” value [45] was -0.532. For the same binder, the “glycan array binding signal (z-score)” value [46] was -0.079, the “glycan array binding signal (z-score)” value [47] was -0.16 and the “glycan array binding signal (z-score)” value [48] was 2.04. For the same binder, the “glycan array binding signal (z-score)” value [49] was -0.823, the “glycan array binding signal (z-score)” value [50] was 2.86 and the “glycan array binding signal (z-score)” value [51] was -0.517. For the same binder, the “glycan array binding signal (z-score)” value [52] was -0.058, the “glycan array binding signal (z-score)” value [53] was -1.1 and the “glycan array binding signal (z-score)” value [54] was 2.88. For the same binder, the “glycan array binding signal (z-score)” value [55] was -0.678, the “glycan array binding signal (z-score)” value [56] was -1.04 and the “glycan array binding signal (z-score)” value [57] was -0.802.
